Holding throughout (assay): NCI-60 one-dose screen, 48 h (100 = growth as untreated, 0 = no growth, -100 = all killed)
What all share (conditions): 10 µM unless noted

The test system of assay [1] is HCT-15 colon.
Assay [2] relates to HT29 colon.
Assay [3] concerns SNB-75 CNS.
In assay [4] the test system is SNB-19 CNS.
The test system of assay [5] is U251 CNS.
Assay [6] deals with PC-3 prostate.
Assay [7] relates to SK-MEL-5 melanoma.
For assay [8], the system named is UACC-62 melanoma.
Assay [9] concerns LOX IMVI melanoma.
Assay [10] concerns SK-MEL-28 melanoma.

Compounds without any hit were thinned out: in the full panel of roughly 83,000, 20% have a hit.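 Treatment: one concentration, 48 hours, 96-well format. Scoring: percent growth, with anything below 10 considered active.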 Values without a mark were called inactive. Calls of active or inactive are those of the source.

The values below come from PubChem BioAssay (NCI).

As to `Nc1nccc2c1ccn2-c1ccc(NC(=O)c2ccc(N3CCOCC3)c(C(F)(F)F)c2)cc1`, the growth is 14.1% in assay [1]; -39.7% (active) in assay [2]; 25.7% in [3]; 0.546% (active) in [4]; 12% in [5]; 10.4% in [6]. For the same compound, the growth in assay [7] was -89.6% (active); in assay [8], 6.43% (active); in assay [9] it was -45.3% (active); in [10] it was 48.9%.

For `O=c1c2ccccc2[nH]n1Cc1ccc2c(c1)OCO2`, the growth in assay [1] is 95.7%; in [2] it was 104%; in [3], 101%; in assay [4], 97%; in [5] it was 96.2%; in assay [6], 88.1%. In addition, the growth was 100% in assay [7], 100% in [8], 111% in assay [9] and 106% in assay [10].

For `FC(F)(F)c1cn(CCN2CCOCC2)c2ncnc(Cl)c12`, the growth in assay [1] was 14.9%; in assay [2], 72.7%; in assay [3] it was 78.1%; in assay [4], 22.5%; in assay [5] it was 71.2%; in assay [6], 28.1%. Moreover, the growth is 42.5% in [7], 53.2% in assay [8], -63.9% (active) in [9] and 72.4% in [10].

Take `Clc1ccc(OCc2nc(-c3ccccc3)n[nH]2)c(Cl)c1`: the growth is 101% in assay [1]; 101% in assay [2]; 93.6% in assay [3]; 99.3% in assay [4]; 95.5% in assay [5]; 87.3% in assay [6]. Moreover, the growth was 100% in [7], 95.6% in assay [8], 94.6% in assay [9] and 110% in [10].

For `Nc1nc(Cl)cc(NCc2ccc(CNc3cc(Cl)nc(N)n3)cc2)n1`, the growth in [1] is 100%; in assay [2] it was 110%; in assay [3], 78.3%; in assay [4], 100%; in [5] it was 98.6%; in [6] it was 109%. The growth in [7] was 58.4%; in [8], 98.3%; in assay [9], 79.5%; in assay [10] it was 120%.

`C=C1C(=O)O[C@H]2[C@H]1CC/C(COC(=O)c1ccc3ccccc3c1)=C\CC[C@@]1(C)O[C@@H]21`: the growth was -45.4% (active) in assay [1]; -87.5% (active) in assay [2]; 25.1% in [3]; 11.6% in assay [4]; -67.3% (active) in assay [5]; -64% (active) in [6]. Moreover, the growth in assay [7] is -74.6% (active); in [8], -73% (active); in assay [9], -89.7% (active); in [10], -61.2% (active).

`CCN1CCN(Cc2ccc(NC(=O)Nc3cccc(-n4ccc5c(NC(=O)c6ccccc6)nccc54)c3)cc2C(F)(F)F)CC1`: the growth in [1] is 77%; in [2], 75.1%; in assay [3], 80.2%; in [4], 89.8%; in assay [5], 76.3%; in [6] it was 66.4%. The growth in assay [7] is 43.1%; in assay [8], 68%; in [9], 85%; in [10], 82.8%.

With `Cc1cc(NCCN(C(C)C)C(C)C)nc(/N=C(\N)Nc2ccc(Cl)c(C(F)(F)F)c2)n1`, the growth in [1] was -56.2% (active); in [2], -86.6% (active); in [3], -100% (active); in assay [4], -83.3% (active); in assay [5] it was -84.4% (active); in [6], -94% (active). Also, the growth was -91.5% (active) in assay [7], -91.6% (active) in assay [8], -70.6% (active) in assay [9] and -87.2% (active) in assay [10].

On to `CCc1ccc(C2=C/C(=C/c3ccc(Cl)cc3)C(=O)N2CCc2ccc(S(N)(=O)=O)cc2)cc1`, for which the growth is 17.7% in assay [1]; 6.46% (active) in assay [2]; 52.5% in assay [3]; 54.6% in assay [4]; 25.1% in assay [5]; 11.5% in assay [6]. The growth in assay [7] is 41.4%; in [8], 31.2%; in assay [9], 24.3%; in assay [10] it was 38.2%.

With `O=C(Nc1ccc(-n2cc(-c3ccncc3)c(-c3ccc(O)c(Cl)c3)n2)cc1)c1cc(Cl)cc(Cl)c1`, the growth in [1] was 11.2%; in assay [2], -19.5% (active); in assay [3], 60.6%; in assay [4], 50%; in [5] it was 26.8%; in [6], 35.6%. Moreover, the growth in assay [7] was 2.65% (active); in assay [8], 65.9%; in assay [9], 1.16% (active); in [10], 53.4%.

`C#C[C@@]1(O)[C@@H](CO)O[C@@H](n2cc(Br)c3c(Cl)ccnc32)[C@@H]1O`: the growth is 8.13% (active) in assay [1]; 12.2% in assay [2]; 35.9% in assay [3]; 37.1% in [4]; 70.9% in [5]; -25.7% (active) in assay [6]. The growth is 73.7% in assay [7], 68% in assay [8], -34% (active) in [9] and 98.9% in assay [10].

For `CN(C)CC/C=C1\c2ccccc2Sc2ccc(Cl)cc21`, the growth is 78.9% in [1]; 30.6% in assay [2]; 52.4% in assay [3]; 85.2% in assay [4]; 49.5% in [5]; 65% in [6]. The growth was 34.1% in [7], 47.1% in assay [8], 53.6% in assay [9] and 55.9% in assay [10].

Consider `O=C(Nc1ccc(-n2ccc3c(NC(=O)c4ccccc4)ncnc32)cc1)c1ccc(Cl)c(C(F)(F)F)c1`, for which the growth in assay [1] is 3.27% (active); in assay [2], -50.6% (active); in assay [3], 66.5%; in [4], 24.7%; in assay [5], -62.9% (active); in assay [6], 29.1%. In addition, the growth in assay [7] was 26.3%; in assay [8] it was 5.8% (active); in [9] it was -9.6% (active); in assay [10], 62.5%.

Regarding `O=C(C[n+]1cccc(Br)c1)c1ccc2c(c1)CCCC2`, the growth in [1] is 99.4%; in assay [2], 80.7%; in [3] it was 101%; in [4], 108%; in [5], 102%; in assay [6], 94.3%. The growth was 99.2% in assay [7], 104% in assay [8], 97.1% in assay [9] and 105% in assay [10].

As to `O=C(O)c1ccc(-n2cc(/C=N/Nc3ccc(Cl)cc3)c(-c3ccc(F)c(F)c3)n2)cc1`, the growth in assay [1] was 52.1%; in [2], 93.4%; in assay [3], 89.6%; in [4], 86.6%; in assay [5], 81.1%; in [6], 60.2%. Moreover, the growth in [7] is 72.3%; in [8], 39.1%; in assay [9], 44.2%; in assay [10], 73.6%.

Regarding `NS(=O)(=O)c1ccc(CCN2C(=O)/C(=C\c3ccc(Cl)cc3)C=C2c2ccc(Oc3ccccc3)cc2)cc1`, the growth in [1] was 64.8%; in assay [2] it was 65.4%; in [3], 77.9%; in assay [4], 80.3%; in [5], 74.5%; in assay [6], 38.6%. Also, the growth in assay [7] was 77.4%; in assay [8], 68.8%; in [9], 81%; in assay [10], 79.8%.

Consider `Fc1cccc(F)c1C#Cc1ccc2cccnc2c1`, for which the growth was 74.9% in assay [1]; 69% in [2]; 97.8% in [3]; 91.3% in [4]; 80.6% in [5]; 86.1% in assay [6]. The growth is 71.9% in assay [7], 71.3% in assay [8], 86.9% in assay [9] and 106% in [10].

Regarding `CSc1ccc(C(=O)C[n+]2cccc(C)c2)cc1`, the growth is 103% in assay [1]; 99.8% in assay [2]; 90.7% in assay [3]; 97.8% in assay [4]; 101% in assay [5]; 96% in assay [6]. For the same compound, the growth in [7] is 100%; in assay [8], 95.1%; in assay [9] it was 103%; in [10], 105%.

Take `COC(OC)C1(c2ccccc2)NC(=O)NC1=O` (stereo not given): the growth in [1] is 110%; in [2], 106%; in assay [3], 94%; in [4] it was 106%; in [5], 107%; in [6] it was 103%. For the same compound, the growth in assay [7] is 115%; in [8], 106%; in [9], 109%; in assay [10] it was 106%.

Turning to `CC1=C[S+](c2ccccc2)c2cccc3cc4ccccc4c1c23` (stereo not given), the growth is 7.56% (active) in assay [1]; 0.469% (active) in [2]; -91.1% (active) in assay [3]; -93.6% (active) in [4]; -81% (active) in assay [5]; 1.38% (active) in assay [6]. The growth is -86.7% (active) in assay [7], -85.2% (active) in [8], 8.36% (active) in assay [9] and 11.5% in [10].

Consider `CCC(C)Nc1ccc(N)cc1` (stereo not given), for which the growth in assay [1] was 30.5%; in assay [2], 7.64% (active); in [3], 29.8%; in [4], 30.6%; in [5], 10.3%; in assay [6], 6.03% (active). For the same compound, the growth in assay [7] is -6.02% (active); in assay [8] it was 30.3%; in assay [9] it was 5.41% (active); in [10] it was 71.6%.

As to `CCOC(=O)CSc1nnc(-c2cc3c([nH]c4ccccc43)c(-c3cccc(O)c3)n2)n1-c1ccc(C)cc1`, the growth in [1] was 42.7%; in assay [2], 43%; in assay [3], 63.3%; in assay [4], 97.3%; in assay [5], 54.9%; in assay [6], 15.1%. In addition, the growth was 94.1% in [7], 85.2% in assay [8], 32.6% in assay [9] and 79.9% in [10].

Take `CC[C@@]1(O)C(=O)OCc2c1cc1n(c2=O)Cc2c-1nc1ccccc1c2/C=N/OC(C)(C)C`: the growth in assay [1] is 11.2%; in assay [2], -13.9% (active); in [3], 0.198% (active); in assay [4] it was 5.74% (active); in assay [5], -37.4% (active); in assay [6], 23.6%. Also, the growth is -66.3% (active) in assay [7], -58.6% (active) in [8], -58.5% (active) in assay [9] and 14.3% in [10].

For `Nn1c(CN2CCN(c3cc4c(cc3F)c(=O)c(C(=O)O)cn4C3CC3)CC2)n[nH]c1=S`, the growth is 106% in assay [1]; 97.8% in assay [2]; 86.4% in assay [3]; 99.6% in [4]; 112% in [5]; 105% in assay [6]. In addition, the growth in assay [7] was 97.5%; in assay [8], 93.9%; in assay [9], 103%; in [10], 109%.

Turning to `Cc1cc[n+](CCCC[n+]2ccc(C)cc2)cc1`, the growth in assay [1] is 93%; in assay [2], 113%; in assay [3], 106%; in assay [4], 107%; in assay [5], 102%; in [6], 88.7%. In addition, the growth in [7] is 99.2%; in [8], 97.5%; in [9], 94.4%; in assay [10], 105%.

For the compound `c1ccc(CNCCN(CCNCc2ccccn2)Cc2ccc3ccccc3c2)nc1`, the growth is 1.52% (active) in assay [1]; 6.31% (active) in assay [2]; 21.2% in [3]; 18.3% in [4]; 3.09% (active) in assay [5]; -0.81% (active) in assay [6]. The growth in [7] was -43.1% (active); in [8], -23.4% (active); in assay [9] it was 0.713% (active); in assay [10], 5% (active).

`O=C(CNc1cccnc1)Nc1ccc(C(=O)/C=C/c2ccc(Cl)cc2)cc1`: the growth in [1] is 88.6%; in assay [2] it was 90%; in assay [3], 87.8%; in assay [4] it was 101%; in assay [5], 82.1%; in assay [6] it was 89.4%. The growth is 91.1% in assay [7], 84.9% in assay [8], 86% in assay [9] and 96.4% in [10].
